Compounds without any hit were thinned out: in the full panel of roughly 83,000, 20% have a hit.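 Cells were grown in 96-well plates and exposed to the test compound at a single concentration for 48 hours; results are reported as percent growth, with values below 10 considered active.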 Unmarked numbers belong to inactive results. Active and inactive are the calls of the source.
What was measured:
Assay in all cases: NCI-60 one-dose screen, 48 h (100 = growth as untreated, 0 = no growth, -100 = all killed)
Conditions in all cases: 10 µM unless noted
SK-MEL-2 melanoma = test system: SK-MEL-2 melanoma
EKVX NSCLC = test system: EKVX NSCLC
SN12C renal = test system: SN12C renal
UO-31 renal = test system: UO-31 renal
TK-10 renal = test system: TK-10 renal
ACHN renal = test system: ACHN renal
CAKI-1 renal = test system: CAKI-1 renal
A498 renal = test system: A498 renal
MOLT-4 leukemia = test system: MOLT-4 leukemia
SR leukemia = test system: SR leukemia
RPMI-8226 leukemia = test system: RPMI-8226 leukemia
OVCAR-8 ovarian = test system: OVCAR-8 ovarian
OVCAR-5 ovarian = test system: OVCAR-5 ovarian
OVCAR-4 ovarian = test system: OVCAR-4 ovarian
SK-OV-3 ovarian = test system: SK-OV-3 ovarian
IGROV1 ovarian = test system: IGROV1 ovarian
OVCAR-3 ovarian = test system: OVCAR-3 ovarian
HS 578T breast = test system: HS 578T breast
NCI/ADR-RES ovarian = test system: NCI/ADR-RES ovarian
CCRF-CEM leukemia = test system: CCRF-CEM leukemia

Row | SMILES | growth (SK-MEL-2 melanoma) | growth (EKVX NSCLC) | growth (SN12C renal) | growth (UO-31 renal) | growth (TK-10 renal) | growth (ACHN renal) | growth (CAKI-1 renal) | growth (A498 renal) | growth (MOLT-4 leukemia) | growth (SR leukemia) | growth (RPMI-8226 leukemia) | growth (OVCAR-8 ovarian) | growth (OVCAR-5 ovarian) | growth (OVCAR-4 ovarian) | growth (SK-OV-3 ovarian) | growth (IGROV1 ovarian) | growth (OVCAR-3 ovarian) | growth (HS 578T breast) | growth (NCI/ADR-RES ovarian) | growth (CCRF-CEM leukemia) [%]
1 | NC(=O)c1cccc(-n2ccc3cc(NC(=O)Nc4ccc(N5CCOCC5)c(C(F)(F)F)c4)ccc32)n1 | 1.78% (active) | 11.2% | 14.1% | 4.85% (active) | -7.65% (active) | 11.6% | 6.33% (active) | -57.1% (active) | -38.9% (active) | -23.5% (active) | -30.7% (active) | 11.6% | 28% | 3.71% (active) | 19.8% | 13.8% | 7.68% (active) | -21.8% (active) | 15.9% | –
2 | C#CCNC1CCC(c2csc(C#C)n2)=C1C (stereo not drawn) | 101% | 24.8% | 65.4% | 44.7% | 130% | -88.2% (active) | 58.3% | 118% | 84.7% | 2.46% (active) | -28.1% (active) | 40.5% | 76% | 90.3% | 92.7% | -63.6% (active) | -21.9% (active) | 90.7% | 33.9% | –
3 | COc1cc2nc(Cl)nc(Nc3cccc(C4=Nc5c(N)nc(N)nc5NC(c5ccc(Br)cc5)C4)c3)c2cc1OC (stereo not drawn) | 94.2% | 97.1% | 99% | 92.9% | 114% | 101% | 90.3% | 90.6% | – | – | -2.07% (active) | 54.6% | 113% | 103% | 125% | 94.1% | 72.6% | 79.8% | 86.6% | 10.9
4 | O=C(Nc1ccc2c(ccn2Cc2ccccn2)c1)c1ccnnc1 | 102% | 75.6% | 70.2% | 58.8% | 60.2% | 97.3% | 65.9% | 56.8% | 115% | 101% | 94.4% | 104% | 95% | 68.3% | 105% | 80.3% | 106% | 102% | 114% | –
5 | C#CC(=O)N(c1ccc(OC)cc1OC)C(C(=O)NCC(=O)OCC)c1cccs1 (stereo not drawn) | 95% | 36.4% | 44.9% | -79.9% (active) | 105% | -90.2% (active) | -83.9% (active) | 57.2% | -22.2% (active) | -25% (active) | -55.3% (active) | 46.6% | 2.13% (active) | 116% | 89.5% | -58.1% (active) | -58.9% (active) | 20.9% | 87.5% | –
6 | N=c1c2cc(-c3ccccc3)oc2ncn1/N=C/c1ccc(Br)cc1 | 104% | 79.4% | 60% | 85.4% | 111% | 19.3% | 88.5% | 80.4% | 85% | 30.1% | 92.4% | 80.7% | 49.3% | 19.7% | 101% | 42.8% | -7.71% (active) | 79.1% | 22.3% | –
7 | CCc1cccc(NC(=O)CNc2cc(S(=O)(=O)N(C)C)cc(C)c2C)c1 | 102% | 50.7% | 69.4% | 48.5% | 65% | 91.3% | 50.5% | 35.5% | 82.4% | 83.8% | 65.7% | 97.7% | 84.1% | 56.3% | 107% | 74% | 112% | 97.2% | 100% | –
8 | CC(C)(C)c1ccc(CC(=O)Nc2sc3c(c2C(N)=O)CCC(=O)C3)cc1 | -5.02% (active) | 10.8% | 6.98% (active) | -87.5% (active) | 16.6% | -90.8% (active) | -56.2% (active) | 47.7% | – | – | -20.7% (active) | 11.1% | 7% (active) | -32.2% (active) | 9.81% (active) | 8.85% (active) | -36% (active) | 33.6% | 3.51% (active) | 10.8
9 | O=C(CN1CCN(c2cc(=O)n(-c3ccccc3)c3ccccc23)CC1)Nc1nc(-c2ccccc2)cs1 | 88.9% | 45.5% | 82.1% | 41.6% | 97.7% | 63.8% | 61.4% | 66.2% | – | 51.3% | 46.2% | 69.8% | 94.1% | 23.3% | 70.7% | – | 72.5% | 82.9% | 62.7% | 39.6
10 | O=C(Nc1ccc2c(ccn2Cc2ccccn2)c1)c1cnccn1 | 103% | 75.7% | 75.9% | 57% | 61.9% | 100% | 66.2% | 40.8% | 101% | 92.7% | 93.7% | 105% | 96.8% | 76% | 109% | 79.7% | 110% | 104% | 107% | –
11 | CCOC(=O)C(=O)/C(=C\c1ccc(Cl)cc1)C(=O)N1C(=S)NC(=O)C1CC(C)C (stereo not drawn) | 112% | 91% | 96.9% | 86.1% | 135% | 99.5% | 91.3% | 102% | 98.4% | 105% | 93.2% | 103% | 98.6% | 98.2% | 108% | 95.2% | 111% | 106% | 101% | –
12 | Nn1c(N/N=C/c2nc3ccccc3s2)n[nH]c1=S | 107% | 64.9% | 86.3% | 58% | 88.3% | 98% | 66.7% | 77.5% | 115% | 108% | 105% | 107% | 103% | 85.8% | 118% | 82.2% | 118% | 110% | 118% | –
13 | CC(C)(O)c1cncc(-c2ccc3ncnc(NCc4ccccc4)c3c2)c1 | 107% | 32.7% | 57.6% | 37.1% | 42.8% | 66.4% | 42.6% | 5.8% (active) | 98.6% | 92.2% | 84.6% | 102% | 62.5% | 77.3% | 110% | 34.2% | 83.8% | 73.2% | 103% | –
14 | CC(=O)c1nnn(-c2c(C(=O)n3nc(C)cc3C)sc(=S)n2-c2ccccc2)c1C | 108% | 90.7% | 103% | 79.8% | 138% | 102% | 91.8% | 94.9% | 94.9% | 109% | 101% | 103% | 120% | 100% | 108% | 95.6% | 115% | 113% | 111% | –
15 | COc1ccc(C2CC(c3ccc(Nc4nc(NCCO)nc(N5CCOCC5)n4)cc3)=Nc3c(N)nc(N)nc3N2)cc1 (stereo not drawn) | 107% | 107% | 96.9% | 93.7% | 115% | 102% | 94.3% | 87.9% | – | 105% | 108% | 99.8% | 109% | 104% | 109% | – | 101% | 91.6% | 107% | 105
16 | CS(=O)(=O)Nc1cc(-c2ccc3ncc(C#N)c(NCc4ccccc4F)c3c2)cnc1Cl | -52.3% (active) | 0.584% (active) | 16.8% | 4.65% (active) | -11.1% (active) | 10.9% | -8.09% (active) | -42.9% (active) | – | – | -22% (active) | 7.93% (active) | 16.8% | 12.6% | -13.7% (active) | -29.1% (active) | 3.41% (active) | – | 25% | 13.3

— PubChem BioAssay (NCI)
